In PubChem BioAssay AID1259421 (Broad Institute, 2018) one finds activity change, negative = inhibition data, which are given here for 72 compounds.

Molecules are shown by their SMILES. Values joined by “and” are separate entries in the source; they are usually repeats but may differ in a detail not shown here. Equal entries are not always repeated. About 610 (9.5%) of roughly 6,400 compounds were called active. No stated cut-off is given here; in the data, active means activity change below about -70%; inconclusive means no clear call, values can overlap the other calls; inactive means above that. For the sample, actives were picked, then their nearest neighbours and some compounds at random. Where a structure was tested more than once in an assay, its records may differ in their call. Where a SMILES comes first, the peptide text is derived from it. The star is where a group is joined. PhAc = O=C(Cc1ccccc1)*

A short description of the test: Toxoplasma gondii ME49Luc growth in HeLa cells, luciferase, no IFN-y, primary screen (AID 1259421). As to conditions: T. gondii ME49Luc in HeLa, 72 h, stronger effect = lower value, concentration not given here.
As for `CC(C)CC(NC(=O)OCC1c2ccccc2-c2ccccc21)C(=O)O` (configuration not stated), the activity change, negative = inhibition is -4.74% (inactive).
Turning to `O=C(O)CCC(=O)O`, the activity change, negative = inhibition is -23.1% (inactive).
With `C[C@H]1CC2C3CCC4=CC(=O)C=C[C@]4(C)[C@@]3(F)[C@@H](O)C[C@]2(C)[C@@]1(O)C(=O)COP(=O)(O)O` (some centres not stated), the activity change, negative = inhibition is -6.5% (inactive).
The same measure for `COC(=O)Cc1cccn1C`: 10.9% (inactive); for `CCCCCCn1c(=O)c2c(ncn2C)n(C)c1=O`: 11.4% (inactive); for `Cc1cc(-c2cc(O)ccc2Cl)cc2nnc(Nc3ccc(OCCN4CCCC4)cc3)nc12`: -89.7% (active).
Consider `O=C(NCc1cccc(O)c1)Nc1nc(-c2ccncc2)cs1`, for which the activity change, negative = inhibition is -70.8% (active).
Consider `C=CC1=C(C(=O)O)N2C(=O)[C@@H](NC(=O)/C(=N/O)c3csc(N)n3)[C@H]2SC1`, for which the activity change, negative = inhibition is 5.5% (inactive).
Consider `COCCOc1ccc(N2CCN(CCn3ncc4c3nc(N)n3nc(-c5ccco5)nc43)CC2)cc1`, for which the activity change, negative = inhibition is -6.85% (inactive).
Take `CN1C(C(=O)Nc2ccccn2)C(=O)c2ccccc2S1(=O)=O` (configuration not stated): the activity change, negative = inhibition was 35.3% (inactive) and 14.6% (inactive).
Consider `CC(N)=NCCCC[C@H](N)C(=O)O`, for which the activity change, negative = inhibition was 11.5% (inactive).
Turning to `CC(=O)N1CCN(c2ccc(OCC3CO[C@](Cn4ccnc4)(c4ccc(Cl)cc4Cl)O3)cc2)CC1` (some centres not stated), the activity change, negative = inhibition was -58.1% (inactive).
With `O=C(O)COCCN1CCN(C(c2ccccc2)c2ccc(Cl)cc2)CC1` (configuration not stated) the figure was 2.12% (inactive) and -3.65% (inactive).
In the case of `O=C(CCCCCCNC(=O)c1cnc(N(c2ccccc2)c2ccccc2)nc1)NO`, the activity change, negative = inhibition was -10.9% (inactive).
In the case of `C[C@@H]1CCCN1CCc1cc2cc(-c3ccc(C#N)cc3)ccc2o1`, the activity change, negative = inhibition is 3.6% (inactive).
`C[C@]12C[C@H](O)[C@H]3[C@@H](CCC4=CC(=O)CC[C@@]43C)[C@@H]1CC[C@@H]2C(=O)CO`: the activity change, negative = inhibition is 1.69% (inactive).
Turning to `CCCCCCCCCCCCN1CCCCCC1=O`, the activity change, negative = inhibition is 10.1% (inactive).
On to `Nc1ncnc2c1ncn2[C@@H]1O[C@H](CO)[C@@H](O)[C@@H]1O`, for which the activity change, negative = inhibition is -51.5% (inactive).
For `Cc1ccc(C(=O)N(CCCN)[C@@H](c2nc3cc(Cl)ccc3c(=O)n2Cc2ccccc2)C(C)C)cc1`, the activity change, negative = inhibition was -72.6% (active).
For `Cc1nc2c([nH]1)CCN(C(=O)c1ccc(NC(=O)c3ccccc3-c3ccccc3)cc1)c1ccccc1-2`, the activity change, negative = inhibition was 24.9% (inactive).
On to `C=C1C(=O)[C@]23[C@H](O)[C@H]1CC[C@@H]2[C@@]12CO[C@]3(O)C[C@@H]1C(C)(C)CC[C@@H]2O`, for which the activity change, negative = inhibition was -77.5% (active) and 3.05% (inactive).
On to `CCOCCn1c(C2CCN(CCc3ccc(C(C)(C)C(=O)O)cc3)CC2)nc2ccccc21`, for which the activity change, negative = inhibition is 20.9% (inactive).
For the compound `C[C@@H](NC(=O)c1ncnc(N)c1Cl)c1ncc(C(=O)Nc2cc(C(F)(F)F)c(Cl)cn2)s1`, the activity change, negative = inhibition is 10.6% (inactive).
With `Cc1cc(C2CCCCC2)n(O)c(=O)c1` the figure was -76.5% (active) and -74.6% (active) and -92.8% (active).
Regarding `CC(C)(C)c1cnc(CSc2cnc(NC(=O)C3CCNCC3)s2)o1`, the activity change, negative = inhibition is -71.7% (active).
The same measure for `C[N+]1(C)[C@@H]2CC(OC(=O)[C@H](CO)c3ccccc3)C[C@H]1[C@@H]1O[C@@H]12` (some centres not stated): 10.8% (inactive); for `CCC(C)(C)C(=O)OC1CC(C)C=C2C=CC(C)C(CCC3CC(O)CC(=O)O3)C21` (configuration not stated): -4.9% (inactive).
The same measure for `CCCS(=O)c1ccc2nc(NC(=O)OC)[nH]c2c1` (configuration not stated): 18.9% (inactive); for `Cc1nnc(SCC2=C(C(=O)O)N3C(=O)[C@@H](N)[C@H]3SC2)s1`: 2.53% (inactive).
In the case of `C[C@@H]1O[C@@H](OC[C@H]2OC(Oc3c(-c4ccc(OCCO)c(OCCO)c4)oc4cc(OCCO)cc(O)c4c3=O)[C@H](O)[C@@H](O)[C@@H]2O)[C@H](O)[C@H](O)[C@H]1O` (some centres not stated), the activity change, negative = inhibition was 0.547% (inactive).
On to `CC(=O)N[C@H]1[C@H]([C@H](O)[C@H](O)CO)O[C@](O)(C(=O)O)C[C@@H]1O`, for which the activity change, negative = inhibition was 19.2% (inactive).
Take `CC(=O)O[C@]1(C(C)=O)CCC2C3C=C(Cl)C4=CC(=O)[C@@H]5C[C@@H]5[C@]4(C)C3CC[C@@]21C` (some centres not stated): the activity change, negative = inhibition was 11.3% (inactive).
The same measure for `O=C(CO)C(O)C(O)C(O)CO` (configuration not stated): 2.77% (inactive).
On to `O=C(O)CCCCN(CCc1ccccc1OCc1ccc(CCc2ccccc2)cc1)Cc1ccc(C(=O)O)cc1`, for which the activity change, negative = inhibition is 10.8% (inactive).
Consider `CN1CCN(c2ccc3nc(-c4ccc5nc(-c6ccc(O)cc6)[nH]c5c4)[nH]c3c2)CC1`, for which the activity change, negative = inhibition is -23.1% (inactive).
As for `C=C1/C(=C/C=C2/CCC[C@]3(C)[C@@H]([C@H](C)CCCC(C)C)CC[C@@H]23)C[C@@H](O)C[C@@H]1O`, the activity change, negative = inhibition is -75.5% (active).
Take `CC(=O)O[C@]1(C(C)=O)CCC2C3C[C@H](C)C4=CC(=O)CC[C@]4(C)C3CC[C@@]21C` (some centres not stated): the activity change, negative = inhibition was 15% (inactive).
As to `CO[C@H]1C=CO[C@@]2(C)Oc3c(C)c(O)c4c(O)c(c(/C=N/N5CCN(C6CCCC6)CC5)c(O)c4c3C2=O)NC(=O)/C(C)=C\C=C[C@H](C)[C@H](O)[C@@H](C)[C@@H](O)[C@@H](C)[C@H](OC(C)=O)[C@@H]1C`, the activity change, negative = inhibition was -5.33% (inactive).
Consider `N[C@@H](CCC(=O)N[C@@H](CS[NH2+][O-])C(=O)NCC(=O)O)C(=O)O`, for which the activity change, negative = inhibition is 15.6% (inactive).
Consider `CCOC(=O)CNC(=O)[C@@H]1CCCN1C(=O)Cc1ccccc1` (PhAc-Pro-Gly-OEt), for which the activity change, negative = inhibition was 13.8% (inactive).
With `Cc1[nH]nc2ccc(-c3cncc(OC[C@@H](N)Cc4ccccc4)c3)cc12` the figure was -82.2% (active).
Take `Cc1cc(C)cc(C(=O)N(C)[C@H](Cc2ccc(-c3ccccc3)cc2)C(=O)N[C@@H](Cc2c[nH]c3ccccc23)C(=O)O)c1`: the activity change, negative = inhibition is 13% (inactive).
With `Brc1cc2c(cc1[C@H]1Nc3ccccc3[C@H]3C=CC[C@H]31)OCO2` (racemic) the figure was 11.8% (inactive); with `CCCCC(C)(C)[C@H](O)/C=C/[C@H]1[C@H](O)CC(=O)[C@@H]1C/C=C\CCCC(=O)O`, 16.3% (inactive).
As for `CC1(C)CC[C@]2(C(=O)O)CC[C@]3(C)C(=CCC4[C@@]5(C)CC[C@H](O)[C@@](C)(CO)C5CC[C@]43C)C2C1` (some centres not stated), the activity change, negative = inhibition was 4.93% (inactive).
Turning to `C[C@H]1CC[C@@]2(OC1)O[C@H]1C[C@H]3[C@@H]4CC[C@@H]5C[C@@H](O)CC[C@]5(C)[C@H]4CC[C@]3(C)[C@H]1[C@@H]2C`, the activity change, negative = inhibition was 10.8% (inactive).
For `CC(C)Nc1nc2cc(Cl)c(Cl)cc2n1[C@H]1O[C@@H](CO)[C@H](O)[C@@H]1O`, the activity change, negative = inhibition was -13.6% (inactive).
For `O=C(O)CCc1cc(C(=O)c2ccc(OC3CCCC3)cc2O)ccc1OCc1ccc2c(=O)[nH]oc2c1`, the activity change, negative = inhibition is 6.19% (inactive).
For `CC(=O)c1ccc2c(c1)[C@H](NC(=O)c1ccc(F)c(Cl)c1)[C@H](O)C(C)(C)O2`, the activity change, negative = inhibition was -1.26% (inactive).
In the case of `O=C(O)c1cc(-c2ccccc2)nc2ccccc12`, the activity change, negative = inhibition was 42.2% (inactive) and 11.3% (inactive).
As for `CCOc1cc(/C=C(/C#N)C(N)=O)cc(CSc2ccccc2)c1O`, the activity change, negative = inhibition is 32.6% (inactive).
As for `CC1CCCC(C)N1` (configuration not stated), the activity change, negative = inhibition is 19.7% (inactive).
With `CN1[C@@H]2CC[C@@H]1CC(OC(c1ccccc1)c1ccccc1)C2` (some centres not stated) the figure was 11.3% (inactive); with `COC(=O)C[C@](O)(CCCC(C)(C)O)C(=O)O[C@@H]1C(OC)=C[C@]23CCCN2CCc2cc4c(cc2[C@H]13)OCO4`, -83.4% (active) and -83.9% (active) and -85.7% (active).
In the case of `N#Cc1cc(I)c(O)c([N+](=O)[O-])c1`, the activity change, negative = inhibition is 10.2% (inactive).
As to `C[N+](C)(C)[C@@H](Cc1c[nH]c(=S)[nH]1)C(=O)O`, the activity change, negative = inhibition was 3.37% (inactive).
As for `Cc1c(Cn2ccnc2)c2ccccc2n1CCC(=O)O`, the activity change, negative = inhibition is 13% (inactive).
Consider `Nc1nc(Nc2ccc3c(c2)CC[C@@H](N2CCCC2)CC3)nn1-c1cc2c(nn1)-c1ccccc1CCC2`, for which the activity change, negative = inhibition is -85.1% (active).
Consider `CC(C)[C@@H](N)C(=O)O`, for which the activity change, negative = inhibition is 5.34% (inactive).
As to `COc1ccc(Cn2ccc3ccc(C(=O)NO)cc32)cc1`, the activity change, negative = inhibition is 1.1% (inactive).
For the compound `C#C[C@]1(OC(C)=O)CCC2C3CCC4=C/C(=N/O)CCC4C3CC[C@@]21CC` (some centres not stated), the activity change, negative = inhibition is -84.7% (active).
For the compound `CCCCCC(=O)O[C@]1(C(C)=O)CCC2C3CCC4=CC(=O)CC[C@]4(C)C3CC[C@@]21C` (some centres not stated), the activity change, negative = inhibition was -76.9% (active).
Turning to `CCC(=O)OCC(=O)[C@@]1(OC(=O)CC)[C@@H](C)C[C@H]2[C@@H]3CCC4=CC(=O)C=C[C@]4(C)[C@@]3(F)[C@@H](O)C[C@@]21C`, the activity change, negative = inhibition is -3.54% (inactive).
As for `CCOC(=O)C1CN(Cc2ccccc2)C(=O)C1=O` (configuration not stated), the activity change, negative = inhibition is 16.6% (inactive) and 1.66% (inactive).
`Nc1nc(NCCc2ccc(O)cc2)nc2nc(-c3ccco3)nn12`: the activity change, negative = inhibition is -78.9% (active) and -90.1% (active).
Regarding `O=C(O)C1=CC(O)C(O)[C@H](O)C1` (some centres not stated), the activity change, negative = inhibition is -17.2% (inactive).
Consider `C[C@]12CCC(=O)C=C1CCC1C2C(=O)C[C@@]2(C)C1CC[C@]2(O)C(=O)CO` (some centres not stated), for which the activity change, negative = inhibition is -0.365% (inactive) and 6.68% (inactive).
`C[C@@]1(O)[C@H](O)[C@@H](CO)O[C@H]1n1cnc2c(NC3CCCC3)nc(Cl)nc21`: the activity change, negative = inhibition was 14.8% (inactive).
With `CCCCCCOC(=O)/N=C(/N)c1ccc(NCc2nc3cc(C(=O)N(CCC(=O)OCC)c4ccccn4)ccc3n2C)cc1` the figure was 13.2% (inactive); with `COc1ccc2c(Oc3ccc(NC(=O)c4c(C)n(CC(C)(C)O)n(-c5ccccc5)c4=O)nc3)ccnc2c1`, -67.1% (inactive) and -82.5% (active); with `O=C1[C@@H](Cc2ccc(O)cc2)N2C(=O)CCN(C(=O)NCc3ccccc3)[C@H]2CN1Cc1cccc2ccccc12`, 1.58% (inactive).
Turning to `CCCC(O)C(CC)CO` (configuration not stated), the activity change, negative = inhibition is 5.56% (inactive).
